Hits are enriched below; roughly 2.3% of the tested compounds scored in any of these assays.
M1 ag parental: counter-screen for M1 agonists: effect in parental CHO-K1 cells; 0.48% of 360,000 active; activation, % at 3 µM; AID 602248, 2012; Fluo-8 calcium fluorescence; scaled to maximal ATP response, vehicle zero; in the data active = activation above about 15%;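 also: untransfected CHO-K1 host cells lacking M1 receptor as counterscreen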
CHO-K1 Ca PAM: nonselective calcium activators in parental CHO-K1 cells, primary screen, counter-screen for M1 PAM project, cell-based, Fluo-8 calcium fluorescence, full deck, 1536-well. 0.02% of 360,000 active. ATP EC20; 0% at ATP EC20, 100% at ATP max. activation, % at 3 µM;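 active = activation above the run cutoff, the mean activation of all test compounds plus 3 SD, cut at about 40% in these data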;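 also: peak over basal fluorescence ratio in a 140 s read after ATP addition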
CHO-K1 Ca antag: counter-screen for M1 antagonists: effect in parental CHO-K1 cells. ATP-induced calcium, Fluo-8 fluorescence. inhibition, % at 3 µM. 0.6% of 360,000 active. AID 602250;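 active = inhibition above a per-plate cutoff, the plate's mean sample inhibition plus 3 SD, cut at about 24% in these data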;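 also: 0% = DMSO plus EC80 ATP and 100% = DMSO alone without ATP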
M1 ag: human M1 muscarinic receptor agonists, primary screen, Fluo-8 calcium fluorescence, CHO-K1 cells, HTS | AID 588814, 2011 | CHO-K1 hM1, agonist mode; 0% DMSO, 100% acetylcholine EC100 | activation, % at 3 µM | Muscarinic acetylcholine receptor M1 (Homo sapiens), P11229 | 0.33% of 360,000 active;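 active = activation above the run's mean compound activation plus 3 SD, cut at about 16% in these data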;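 also: peak over basal fluorescence ratio within a 140 s kinetic read after compound addition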
Target sequence (P11229 whole entry, looked up): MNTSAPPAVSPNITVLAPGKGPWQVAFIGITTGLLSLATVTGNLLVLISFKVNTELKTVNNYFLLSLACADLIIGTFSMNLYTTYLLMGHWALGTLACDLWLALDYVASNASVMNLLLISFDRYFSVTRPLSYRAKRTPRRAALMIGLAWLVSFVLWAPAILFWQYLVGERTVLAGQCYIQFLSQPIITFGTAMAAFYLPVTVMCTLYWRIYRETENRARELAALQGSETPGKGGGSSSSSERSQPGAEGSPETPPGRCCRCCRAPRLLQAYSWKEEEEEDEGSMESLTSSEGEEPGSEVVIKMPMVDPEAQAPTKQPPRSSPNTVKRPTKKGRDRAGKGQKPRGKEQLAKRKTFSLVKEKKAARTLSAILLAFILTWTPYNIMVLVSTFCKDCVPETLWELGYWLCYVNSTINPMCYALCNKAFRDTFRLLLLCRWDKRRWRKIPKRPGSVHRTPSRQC
M1 PAM: human M1 muscarinic receptor positive allosteric modulators, primary screen, CHO-K1 cells, Fluo-8 calcium fluorescence, 1536-well | Muscarinic acetylcholine receptor M1 (Homo sapiens), P11229 | CHO-K1 hM1, ACh EC20; 0% = ACh EC20, 100% = maximal ACh | activation, % at 3 µM | 0.088% of 360,000 active | AID 588819, 2011; in the data active = activation above about 19%, passing the limit was not always enough
M1 antag: human M1 muscarinic receptor antagonists, primary screen, CHO-K1 cells, Fluo-8 calcium fluorescence, 1536-well; Muscarinic acetylcholine receptor M1 (Homo sapiens), P11229; CHO-K1 hM1, ACh EC80 antagonist; inhibition, % at 3 µM; 1.3% of 360,000 active;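 active = percent inhibition above its own plate's cutoff, namely the mean of that plate's compound wells plus 3 SD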;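 also: peak over basal fluorescence ratio during 140 s after agonist addition; 0% = ACh EC80 plus DMSO and 100% = DMSO alone without agonist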
Active calls of the source: *; . = not tested or not shown.

SMILES	M1 ag parental	CHO-K1 Ca PAM	CHO-K1 Ca antag	M1 ag	M1 PAM	M1 antag
COc1ccccc1-n1c(=O)oc2ccc(Cl)cc2c1=O	18.8*	8.2	-6.9	1.7	4.0	-0.1
Cc1c(OCC(=O)N2CCN(c3ccccc3)CC2)ccc2c3c(c(=O)oc12)CCCC3	1.8	7.6	25.1*	-1.8	7.4	-6.6
CCCCN1C(=O)C(CC(=O)NC2CCCC2)CC(C(=O)N(CC)CC)=C1C (configuration not stated)	-0.5	-3.6	26.2*	-0.3	13.4	-7.2
N#CCCN1CCN(C(=S)c2ccc(-c3ccc(Cl)cc3)o2)CC1	-0.6	-6.3	26.6*	-5.8	-8.4	0.4
CN(C)S(=O)(=O)c1cccc(CNCC2COc3ccccc3O2)c1 (configuration not stated)	10.0	4.7	-17.7	6.0	7.6	-18.2
O=C(COC(=O)c1ccc(CO)cc1)Nc1ccc(OC(F)F)cc1	1.3	2.6	-7.8	-3.0	-0.6	-5.0
Nc1ccc(-c2c3ccc(=O)cc-3oc3cc(O)ccc23)c(C(=O)O)c1	108.4*	-14.5	29.2*	116.9*	-14.8	29.0
O=C(O)CSc1cn(Cc2ccccc2)c2ccccc12	0.7	13.1	-8.9	-2.9	8.7	-11.7
CC(C)n1nnnc1C1c2ccccc2C(=O)N1C1CC1 (configuration not stated)	1.0	-5.6	9.4	.	.	.
CC(=O)c1ccc2c3c(cccc13)C(=O)N(c1c(C)nn(C)c1C)C2=O	1.9	11.9	-2.5	2.0	2.1	-12.7
CCc1n[nH]c(=S)n1/N=C/c1cccc2ccccc12	18.2*	5.1	-4.2	-6.4	3.8	-6.8
O=C(c1ccc(Cl)cc1)C1CCCN(Cc2cnn(-c3ccccc3)c2)C1 (configuration not stated)	4.0	17.9	-12.7	-6.5	-20.0	25.8
CCOC(=O)C1CCCN(C/C(O)=C(\C#N)c2nc(-c3ccc(Cl)cc3)cs2)C1 (configuration not stated)	0.0	-6.2	3.5	25.4*	-9.6	7.9
O=S(=O)(NCC1NCCc2ccccc21)c1ccccc1 (configuration not stated)	0.1	-7.6	14.3	-11.9	-3.1	6.1
CCN(CC)C(=O)C1=C(C)N(CCC2=CCCCC2)C(=O)C(CC(=O)NCc2cccs2)C1 (configuration not stated)	0.2	-1.9	11.4	-7.2	0.6	-2.0
O=C(Oc1ccccc1N1CCOCC1)c1ccccc1	0.9	16.8	-3.0	-3.2	4.7	-10.6
C[C@@H]1CCC[C@]2(O[C@@H](CCO)C[C@@H](O)[C@@H]2O)O1	0.2	9.4	-8.8	-0.9	3.2	3.8
Cn1c(/C(C#N)=C/c2cccc(O)c2)nc2ccccc21	0.3	12.0	-0.6	-5.2	18.3	-17.4
CCSc1nc(O)c(Cc2ccccc2)c(=O)[nH]1	-0.2	-7.3	30.6*	-2.2	-0.5	-0.6
CCCCn1c(SCC(=O)NC2CCCC2)nnc1-c1ccco1	0.3	10.6	-16.9	0.5	20.3	-22.5
c1ccc(-c2nnc(N3CCN(c4ccccc4)CC3)nc2-c2ccccc2)cc1	-0.1	6.2	2.4	-2.4	14.3	-17.0
NC(=O)c1ncc(C(F)(F)F)cc1Oc1ccc(C(F)(F)F)cc1	0.8	-8.7	-11.6	-3.4	8.3	-7.7
COc1ccccc1NC(=O)c1cc(S(=O)(=O)N2CCCC2)cn1C	0.7	-1.0	-4.7	-4.6	-0.4	-6.5
O=C(O)c1cn(Cc2ccccc2)c2ccccc2c1=O	0.6	23.2	-4.5	82.2*	-11.3	61.5*
CC1CC(C)CN(C(=O)COC(=O)c2ccc(N3CCCC3=O)cc2)C1 (configuration not stated)	1.0	9.9	-7.5	-3.2	10.3	-12.6
SMILES	M1 ag parental	CHO-K1 Ca PAM	CHO-K1 Ca antag	M1 ag	M1 PAM	M1 antag
CCOC(=O)[C@@H]1[C@H]2COc3cc(OC)ccc3[C@H]2N2C(=O)N(c3cccc(F)c3)C(=O)[C@@]12C	-0.6	-8.2	15.5	0.2	-17.8	31.3*
COC1=CC(=NCl)C=CC1=NCl	0.7	6.0	1.3	-2.2	-0.2	-1.3
CS(=O)(=O)Nc1ccc(-c2cccc3nccn23)cc1	0.0	-0.1	6.4	-2.5	-12.1	24.1*
O=C(Nc1nnc(-c2ccc3c(c2)CCCC3)o1)C1COc2ccccc2O1 (configuration not stated)	-0.6	-10.3	25.5*	-4.3	-3.5	3.3
CCOc1ccc(NS(=O)(=O)c2ccc(C(=O)NCC3(N(C)C)CCCCC3)cc2)cc1	19.4*	-2.8	10.3	8.3	5.7	6.3
CNc1snc(C)c1C(=O)OCC(=O)c1ccc(OC)c(F)c1	14.4	-21.0	18.4	0.4	-17.0	40.4*
COCC(C)NC(=O)c1ccc(CN2CCc3ccccc3C2)cc1 (configuration not stated)	-0.1	-4.0	15.7	-9.3	-25.5	64.9*
COC(C[C@@H](O)[C@H](C)[C@@H](O)COCc1ccccc1)OC	0.8	14.4	-10.3	-9.0	-32.1	50.9*
COc1ccc(C2c3[nH]c4ccccc4c3C[C@H]3C(=O)N(c4ccccc4C(=O)N4CCC(C(=O)O)CC4)C(=O)N23)cc1 (some centres not stated)	0.1	-8.6	-0.5	-2.2	1.1	-6.8
Cc1ccc(NC(=O)Nc2ccc(F)c(Cl)c2)cc1	14.0	-10.5	21.1	5.2	-15.3	35.6*
Cc1ccc(C(C)(C)C)c(OCCN2CCCC2)c1	1.2	16.5	-1.1	-9.7	-24.2	66.8*
COc1ccc2c3c(cccc13)C(=O)CC2	30.1*	-12.4	19.0	119.0*	-21.4	30.6
O=C(CCC1CCCN(C(=O)c2ccoc2)C1)NCc1ccc(F)c(F)c1 (configuration not stated)	1.0	23.7	-12.5	-4.4	4.8	0.3
O=[N+]([O-])/C=C/c1cn(Cc2ccccc2)c2ccccc12	0.2	16.1	-5.3	1.2	9.8	-1.3
CCO[C@H]1OC(C(=O)NCc2ccccc2)=C[C@@H](c2ccc3c(c2)OCO3)[C@@H]1CCCO	10.3	15.6	-15.1	17.9*	-4.7	6.8
CCOC(=O)Cc1csc(NC(=O)c2ccc(NC(C)=O)cc2)n1	0.8	10.0	-14.9	-0.9	5.7	-4.1
COCC1CCCN(Cc2nc(Cc3ccccc3)no2)C1 (configuration not stated)	0.2	-0.3	-2.7	-0.6	10.5	12.1
CC1(C)C[C@@H]1C(=O)N/C(=C\CCCCSC[C@H](N)C(=O)O)C(=O)O	0.3	-5.9	-5.1	-2.1	8.9	-35.7
Cc1cc(C)n2nc(SC(C)C(=O)N3CC(C)OC(C)C3)nc2n1 (configuration not stated)	0.0	-16.5	-4.6	-3.0	5.8	-11.1
CC1C(=O)C(C)C(c2cccc(Br)c2)NC1c1cccc(Br)c1 (configuration not stated)	-0.8	-7.2	-4.1	-3.1	1.8	-6.1
CCOC(=O)N1CCN(C(=O)c2ccc3oc(CCCc4ccccc4)nc3c2)CC1	3.2	13.9	-7.8	-4.5	-11.9	14.2
CCCCCOC(=O)Cn1c(=O)oc2ccccc21	0.3	10.1	1.5	-8.4	4.9	-7.8
COc1cccc(N2CCN(C(=O)c3cccc(NC4=NC5CS(=O)(=O)CC5S4)c3)CC2)c1 (configuration not stated)	4.8	-5.8	24.4*	-2.4	-2.6	-6.0
